PubChem BioAssay (NCATS)
Several values for one entry are separate records, joined by “and”; a condition that tells them apart may be missing. Equal values may be shown once. Records with an inconclusive call do not appear. Activity calls are given as the source filed them. Unless noted, calls follow the shape of the dose curve; as a rule, active = well fitted curve in the direction sought with a large enough effect; inconclusive = small, poorly fitted or top-dose-only effect, or another doubt; inactive = no such curve, though single readings can be large; an effect the other way counts as inactive or inconclusive.

Legend:
[1] = target: Peroxisome proliferator-activated receptor delta (Homo sapiens) (UniProt Q03181); test: qHTS assay for small molecule agonists of peroxisome proliferator-activated receptor delta signaling (AID 588534; calls by dose curve;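 also: 0% = DMSO basal wells and 100% = positive control agonist at 10 µM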)
Chain of Peroxisome proliferator-activated receptor delta (Homo sapiens) (Q03181 whole entry, looked up): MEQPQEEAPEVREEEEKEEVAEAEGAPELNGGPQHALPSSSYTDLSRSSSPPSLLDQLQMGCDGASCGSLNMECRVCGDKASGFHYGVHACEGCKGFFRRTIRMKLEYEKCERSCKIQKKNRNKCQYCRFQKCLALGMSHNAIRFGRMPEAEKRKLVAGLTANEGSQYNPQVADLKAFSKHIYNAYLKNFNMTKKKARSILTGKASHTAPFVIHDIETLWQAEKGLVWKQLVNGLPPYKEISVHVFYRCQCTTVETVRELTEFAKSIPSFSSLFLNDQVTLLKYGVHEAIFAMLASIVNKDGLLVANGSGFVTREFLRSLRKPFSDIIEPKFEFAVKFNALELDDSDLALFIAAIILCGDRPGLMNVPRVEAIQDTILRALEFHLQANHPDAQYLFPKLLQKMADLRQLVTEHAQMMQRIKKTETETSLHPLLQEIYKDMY
How it was run: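 Fluorescence from CCF4 substrate cleavage by beta-lactamase reporter, read 2 hrs at RT, measured agonist activity. Compounds were tested with 18 hrs exposure at 37 C. Concentration-response data fitted to Hill equation.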

[2] = target: Vitamin D3 receptor (Homo sapiens) (UniProt P11473); test: qHTS assay for small molecule agonists of vitamin D receptor signaling (AID 588543; calls by dose curve;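 also: 0% = DMSO basal and 100% = reference agonist control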)
Chain of Vitamin D3 receptor (Homo sapiens) (P11473 whole entry, looked up): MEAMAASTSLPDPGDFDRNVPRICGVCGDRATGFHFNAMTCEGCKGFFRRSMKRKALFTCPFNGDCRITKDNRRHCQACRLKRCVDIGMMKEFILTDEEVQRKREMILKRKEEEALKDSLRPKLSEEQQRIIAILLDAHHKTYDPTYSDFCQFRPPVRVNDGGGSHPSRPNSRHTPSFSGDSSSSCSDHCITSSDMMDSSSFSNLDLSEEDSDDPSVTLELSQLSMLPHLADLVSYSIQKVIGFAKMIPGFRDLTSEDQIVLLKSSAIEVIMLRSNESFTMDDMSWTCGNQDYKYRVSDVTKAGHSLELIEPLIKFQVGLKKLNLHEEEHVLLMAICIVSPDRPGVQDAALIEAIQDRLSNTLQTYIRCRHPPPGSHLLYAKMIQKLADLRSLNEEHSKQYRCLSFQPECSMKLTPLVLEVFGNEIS
How it was run: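 VDR-UAS-bla HEK293T cells, 2000/well, 2% charcoal-stripped FBS; compound titration 16 h at 37 C; CCF4 beta-lactamase ratio read. Normalized to 50 nM 1-alpha,25-dihydroxyvitamin D3 (100%) and DMSO; Hill fit gives EC50, efficacy.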

[3] = target: Thyroid hormone receptor beta (Homo sapiens) (UniProt P10828); test: qHTS assay for small molecule agonists of thyroid hormone receptor beta signaling (AID 588545; calls by dose curve)
Chain of Thyroid hormone receptor beta (Homo sapiens) (P10828 whole entry, looked up): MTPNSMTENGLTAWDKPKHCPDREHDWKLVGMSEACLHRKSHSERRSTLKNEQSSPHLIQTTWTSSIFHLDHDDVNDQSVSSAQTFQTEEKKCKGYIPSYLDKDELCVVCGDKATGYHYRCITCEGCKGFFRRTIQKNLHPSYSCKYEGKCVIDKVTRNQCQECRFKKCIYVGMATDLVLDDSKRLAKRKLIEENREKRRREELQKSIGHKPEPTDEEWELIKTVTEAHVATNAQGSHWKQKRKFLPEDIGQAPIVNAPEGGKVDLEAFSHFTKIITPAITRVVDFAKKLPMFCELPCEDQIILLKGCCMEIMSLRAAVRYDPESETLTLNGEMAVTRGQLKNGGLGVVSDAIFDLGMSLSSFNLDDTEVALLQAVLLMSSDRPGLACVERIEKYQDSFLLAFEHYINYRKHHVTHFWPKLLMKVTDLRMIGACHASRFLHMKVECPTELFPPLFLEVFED
How it was run: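 In this cell-based screen, titrated compounds act on HEK 293 cells held in medium with 2% charcoal/dextran FBS, NEAA and pyruvate for 18 hrs at 37 C. Responses are expressed relative to T3 (10 nM) as 100% and basal DMSO as 0%.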

[4] = target: Thyroid hormone receptor beta (Homo sapiens) (UniProt P10828); test: qHTS assay for small molecule antagonists of thyroid hormone receptor beta signaling (AID 588547; active = well fitted inhibition curve with a large enough effect in the signal ratio, with a control signal flat, not every such curve was filed as active; the % refers to the signal ratio;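 also: cells stimulated with 0.4 nM T3 agonist during compound exposure; % is scaled to controls: 0 for no effect and ±100 for the full control effect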); details: TR-UAS-bla HEK293, beta-lactamase ratio, antagonist mode, 18 h
How it was run: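 TR-UAS-bla GripTite HEK293 cells in 2% charcoal/dextran FBS medium; compounds 0.59 nM to 92 uM with T3 at 0.4nM final, 18 h at 37 C. Beta-lactamase read by CCF4 fluorescence (460/530 nm); Hill fits gave IC50 and efficacy.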

[5] = qHTS assay for small molecule agonists of the antioxidant response element (ARE) signaling pathway (AID 651741; active = well fitted activation curve with a large enough effect in the signal ratio; the % refers to the signal ratio; also: potency is read from the fitted curve at half-maximal effect; as to activation: % of control where 0% means no effect)
How it was run: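 CellSensor ARE-bla HepG2 cells (2,000/well) carrying ARE-driven beta-lactamase, exposed 16 h at 37 C. LiveBLAzer B/G FRET substrate added for 2 h at room temperature; fluorescence intensity read.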

[6] = S16 Schwann cell PMP22 intronic element firefly luciferase assay (AID 624032); also: nearly all actives have a fitted effect of over 30% in size; also: potency is read from the fitted curve at half-maximal effect
How it was run: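 Rat S16 Schwann cells stably carrying firefly luciferase driven by a PMP22 intronic element, in 10% FBS, treated 24 h at 37 C. ONE-Glo luminescence normalized to PTC124 control and DMSO (0%); curves classed by r2, magnitude and activity.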

[7] = system: 7G8; test: qHTS profiling for inhibitors of Plasmodium falciparum proliferation (AID 504749); also: nearly all actives have a fitted effect of over 60% in size; also: potency is read from the fitted curve at half-maximal effect;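 as to activity, negative = inhibition: 0% = DMSO vehicle and full inhibition = artemisinin control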; details: P. falciparum in erythrocytes, SYBR Green DNA, 72 h; series mostly up to 12.8 µM
How it was run: (§1)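 P. falciparum-infected erythrocytes (0.3% parasitemia, 2.5% hematocrit) incubated with compound 72 h at 37 C, 5% CO2. Parasite DNA detected by SYBR Green after lysis, overnight at room temperature; normalised to 0.29 uM artemisinin and DMSO.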

[8] = system: CP237; test: as above; details: P. falciparum in erythrocytes, SYBR Green DNA, 72 h; series mostly up to 28.7 µM
How it was run: as §1

[9] = system: CP260; test: as above; details: P. falciparum in erythrocytes, SYBR Green DNA, 72 h; series mostly up to 28.7 µM
How it was run: as §1

[10] = system: CP268; test: as above; details: P. falciparum in erythrocytes, SYBR Green DNA, 72 h; series mostly up to 28.7 µM
How it was run: as §1

[11] = system: CP291; test: as above; details: P. falciparum in erythrocytes, SYBR Green DNA, 72 h; series mostly up to 28.7 µM
How it was run: as §1

[12] = system: CP335; test: as above; details: P. falciparum in erythrocytes, SYBR Green DNA, 72 h; series mostly up to 12.8 µM
How it was run: as §1

[13] = system: Dd2; test: as above; details: P. falciparum in erythrocytes, SYBR Green DNA, 72 h; series mostly up to 28.7 µM
How it was run: as §1

[14] = system: GB4; test: as above; details: P. falciparum in erythrocytes, SYBR Green DNA, 72 h; series mostly up to 28.7 µM
How it was run: as §1

[15] = system: ICS; test: as above; details: P. falciparum in erythrocytes, SYBR Green DNA, 72 h; series mostly up to 28.7 µM
How it was run: as §1

[16] = system: JCK; test: as above; details: P. falciparum in erythrocytes, SYBR Green DNA, 72 h; series mostly up to 28.7 µM
How it was run: as §1

[17] = system: PC15; test: as above; details: P. falciparum in erythrocytes, SYBR Green DNA, 72 h; series mostly up to 28.7 µM
How it was run: as §1

[18] = system: PC26; test: as above; details: P. falciparum in erythrocytes, SYBR Green DNA, 72 h; series mostly up to 28.7 µM
How it was run: as §1

[19] = system: W2; test: as above; details: P. falciparum in erythrocytes, SYBR Green DNA, 72 h; series mostly up to 12.8 µM
How it was run: as §1

[20] = S16 Schwann cell PMP22 intronic element beta-lactamase assay (AID 624044; calls by dose curve;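 also: 0% = DMSO and -100% = potassium clavulanate positive control; nearly all actives have a fitted effect of over 15% in size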); details: S16 rat Schwann cells, PMP22 element beta-lactamase FRET, 24 h; ratio activity, negative = inhibition: at 38.3 µM (top of the series) unless noted
How it was run: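 Rat S16 Schwann cells with beta-Lac driven by a PMP22 intronic element, compound-treated 24 h at 37 °C. LiveBLAzer FRET B/G read: 460 nm normalized to potassium clavulanate vs DMSO; 535 nm FRET as viability; concentration-effect curves classified.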

CCCCCCCCCc1ccc(O)cc1
active: Potency [5] 75 µM and 30.6 µM
inactive: outcome [1] | outcome [2] | outcome [3] | activity change % (negative = inhibition) [4] 4.44%

CNC(=O)Oc1cccc2c1OC(C)(C)O2
inactive: outcome [1] | outcome [2]

O=c1ccc2cc(O[C@H]3O[C@@H](CO)[C@@H](O)[C@@H](O)[C@@H]3O)c(O)cc2o1
inactive: Potency [6] | Potency [7] | Potency [8] | Potency [9] | Potency [10] | Potency [11] | Potency [12] | Potency [13] | Potency [14] | Potency [15] | Potency [16] | Potency [17] | Potency [18] | Potency [19]

O=C1C=C2C=CC3C[C@@]2(O1)C1CCCCN31 (some centres undefined)
active: Potency [6] 0.51 µM | Potency [7] 8.91 µM | Potency [8] 5.01 µM | Potency [9] 6.31 µM | Potency [13] 11.2 µM | Potency [15] 7.94 µM | Potency [19] 7.57 µM

CNC(C)[C@@H](O)c1ccccc1 (some centres undefined)
inactive: Potency [6] | Potency [20] | Potency [8] | Potency [9] | Potency [10] | Potency [11] | Potency [12] | Potency [13] | Potency [14] | Potency [15] | Potency [16] | Potency [17] | Potency [18]

CCS(=O)CCSP(=O)(OC)OC (centres undefined)
inactive: outcome [1] | outcome [2] | outcome [3] | activity change % (negative = inhibition) [4] -3.19% | Potency [5]

CCC(C)C1O[C@]2(C=CC1C)CC1CC(C/C=C(\C)[C@H](OC3CC(OC)C(O[C@H]4CC(OC)[C@@H](O)C(C)O4)C(C)O3)[C@@H](C)/C=C/C=C3\COC4C(O)C(C)=C[C@H](C(=O)O1)[C@@]34O)O2 (some centres undefined)
inactive: Potency [20]
active: Potency [7] 10 µM | Potency [11] 10.7 µM | Potency [12] 6.75 µM | Potency [13] 11.2 µM | Potency [14] 13.5 µM | Potency [15] 7.08 µM | Potency [18] 7.57 µM | Potency [19] 4.78 µM

CCC(=O)Nc1ccc(Cl)c(Cl)c1
inactive: outcome [3]

CC(C)N1C(=O)c2ccccc2NS1(=O)=O
inactive: outcome [1] | outcome [3] | activity change % (negative = inhibition) [4] -1.01% | Potency [5]

CCCCSP(=O)(SCCCC)SCCCC
inactive: outcome [1] | outcome [2] | outcome [3] | activity change % (negative = inhibition) [4] -17.4%

CCc1cccc(C)c1N(C(=O)CCl)C(C)COC (centres undefined)
active: Potency [5] 24.3 µM
inactive: outcome [2]

COc1nc(NC(C)C)nc(NC(C)C)n1
inactive: outcome [1] | outcome [2] | outcome [3] | activity change % (negative = inhibition) [4] 0.677% | Potency [5]

N#Cc1c(Cl)cccc1Cl
inactive: outcome [1] | outcome [3] | activity change % (negative = inhibition) [4] -4.17% | Potency [5]

CC(C)(C)C(=O)C(Oc1ccc(Cl)cc1)n1cncn1 (centres undefined)
inactive: outcome [1] | outcome [2] | outcome [3] | activity change % (negative = inhibition) [4] -2.73% and -13.2% | Potency [5]

COP(N)(=O)SC (centres undefined)
inactive: outcome [1] | outcome [3] | activity change % (negative = inhibition) [4] 12.1% and -8.42% | Potency [5]

O=C(O)COc1cc(Cl)c(Cl)cc1Cl
inactive: outcome [2] | activity change % (negative = inhibition) [4] 7.44%

CC(C)Nc1nc(Cl)nc(NC(C)C)n1
inactive: outcome [1] | outcome [2] | outcome [3]
